Test results: the antibiotic and cytotoxicity screens of Wong et al. (2023)
The campaign covered roughly 39,000 compounds. About 3,300 (8.5%) were called active. What follows is part of a selection rich in actives, with near analogues and random picks from the rest.

These compounds were tested on HepG2 (assay: cytotoxicity call (relative viability < 0.9)). Details: 10 µM.

SMILES	cytotoxicity call
O=C(Cc1n[nH]c(=O)[nH]1)NCc1n[nH]c2c1CCCCC2	inactive
CC(=O)N1C(=O)N(C(C)=O)[C@@H](O)[C@H]1O	inactive
COc1ccc(-c2cnc3c(c2)C(=O)N([C@H](C)CO)C[C@@H](C)[C@H](CN(C)C(=O)C2CCOCC2)O3)cc1	inactive
C[C@@H]1CCCCO[C@H](CN(C)S(=O)(=O)c2ccccc2)[C@@H](C)CN([C@@H](C)CO)C(=O)c2cc(NS(C)(=O)=O)ccc2O1	inactive
COc1ccc(CN(C)C[C@@H]2OCCCC[C@@H](C)Oc3ccc(NC(=O)Nc4ccc(C(F)(F)F)cc4)cc3C(=O)N([C@H](C)CO)C[C@H]2C)cc1	active
C[C@@H]1CCCCO[C@H](CN(C)Cc2ccc(Cl)c(Cl)c2)[C@@H](C)CN([C@H](C)CO)C(=O)c2cc(NS(=O)(=O)c3ccc(F)cc3)ccc2O1	inactive
CC(=O)On1cc(F)c(=O)[nH]c1=O	active
O=C(C[C@H]1C=C[C@@H](NC(=O)CN2CCOCC2)[C@H](CO)O1)NCCc1ccncc1	inactive
CC12C=CC(=O)C=C1CCC1C2C(O)CC2(C)C1CCC2(O)C(=O)COC(=O)CCC(=O)O (stereo not given)	inactive
COc1ccc(NC(=O)Nc2ccc3c(c2)CC(=O)N([C@H](C)CO)C[C@@H](C)[C@@H](CN(C)CC2CCCCC2)O3)cc1	active
Cc1ccc(S(=O)(=O)Nc2ccc3c(c2)C(=O)N([C@H](C)CO)C[C@H](C)[C@@H](CN(C)C(=O)Nc2ccccc2)OCCCC[C@H](C)O3)cc1	inactive
O=C(C[C@H]1C=C[C@H](NC(=O)Cc2ccccn2)[C@H](CO)O1)NCCc1ccncc1	inactive
CN(C)CCCN1c2ccccc2CCc2ccc(Cl)cc21.Cl	inactive
C[C@@H]1CCCCO[C@@H](CN(C)Cc2ccc(Cl)c(Cl)c2)[C@@H](C)CN([C@@H](C)CO)C(=O)c2cc(NC(=O)Nc3ccccc3)ccc2O1	inactive
N=C(N=C(N)N)Nc1cccc(Cl)c1	inactive
C[C@H](CO)N1C[C@H](C)[C@H](CN(C)C(=O)Nc2ccc3c(c2)OCO3)OCCCC[C@H](C)Oc2ccc(NC(=O)c3ccncc3)cc2C1=O	inactive
Cc1ccc(S(=O)(=O)Nc2ccc3c(c2)C(=O)N([C@@H](C)CO)C[C@@H](C)[C@@H](CN(C)C(=O)Nc2ccccc2)OCCCC[C@H](C)O3)cc1	inactive
CN1CCCN=C1C=Cc1cccc(O)c1.O=C(O)c1cc2ccccc2c(Cc2c(O)c(C(=O)O)cc3ccccc23)c1O	inactive
COc1ccc2c3c([nH]c2c1)[C@H](CO)N(CC1CCCCC1)C[C@]13CCN(CC1)C(=O)Nc1cccc(c1)F	inactive
Cc1noc(C)c1S(=O)(=O)Nc1ccc2c(c1)C(=O)N([C@H](C)CO)C[C@H](C)[C@@H](CN(C)S(=O)(=O)c1c(C)noc1C)O2	inactive
COc1ccc(S(=O)(=O)Nc2ccc3c(c2)C(=O)N([C@@H](C)CO)C[C@H](C)[C@@H](CN(C)Cc2ccc(C(F)(F)F)cc2)OCCCC[C@@H](C)O3)cc1	active
C[C@H]1CCCCO[C@@H](CN(C)CC2CCCCC2)[C@@H](C)CN([C@@H](C)CO)C(=O)c2cc(NC(=O)Nc3ccc4c(c3)OCO4)ccc2O1	active
CC(C)NC(=O)Nc1ccc2c(c1)C(=O)N([C@@H](C)CO)C[C@@H](C)[C@H](CN(C)C(=O)Nc1ccc(F)cc1)OCCCC[C@H](C)O2	inactive
CS(=O)(=O)c1ncc(Cl)c(C(=O)NCCc2ccc(S(N)(=O)=O)cc2)n1	inactive

SMILES	cytotoxicity call
Cc1cc(CN)cc(C)c1NC(=O)c1ccc(-c2cc(Cl)ccc2Cl)o1	active
C[C@@H]1CCCCO[C@H](CN(C)C(=O)Nc2ccc(C(F)(F)F)cc2)[C@@H](C)CN([C@@H](C)CO)C(=O)c2cc(NS(=O)(=O)c3ccc(Cl)cc3)ccc2O1	inactive
COC(=O)N[C@H](C(=O)N1CC2(CC2)C[C@H]1c1nc(-c2ccc3c(c2)C(F)(F)c2cc(-c4ccc5nc([C@@H]6[C@H]7CC[C@H](C7)N6C(=O)[C@@H](NC(=O)OC)C(C)C)[nH]c5c4)ccc2-3)c[nH]1)C(C)C	inactive
COc1ccc(-c2c(O)c3c(OC)c4c(cc3oc2=O)OC(C)(C)C=C4)cc1	inactive
C[C@H]1CN([C@@H](C)CO)C(=O)c2cc(NS(=O)(=O)c3ccccc3)ccc2O[C@H]1CN(C)Cc1ccc(-c2ccccc2)cc1	inactive
C[C@@H]1CN([C@@H](C)CO)S(=O)(=O)c2ccc(-c3ccc(C(=O)N(C)C)cc3)cc2O[C@H]1CN(C)C(=O)C1CCC1	inactive
CN(C)CC/C=C1/c2ccccc2Sc2ccc(Cl)cc21	active
C[C@H]1CCCCO[C@H](CN(C)Cc2ccc(C(F)(F)F)cc2)[C@@H](C)CN([C@@H](C)CO)C(=O)c2cc(NS(=O)(=O)c3cccs3)ccc2O1	inactive
C[C@H]1CN([C@@H](C)CO)C(=O)c2cccc(NS(=O)(=O)c3ccc(Cl)cc3)c2O[C@@H]1CN(C)C(=O)Nc1cccc2ccccc12	inactive
C[C@H]1CN([C@@H](C)CO)C(=O)c2cc(NC(=O)Nc3ccc4c(c3)OCO4)ccc2O[C@H]1CN(C)S(C)(=O)=O	inactive
CC1CCN(C(=O)N2c3ccccc3Sc3ccccc32)CC1	inactive
O=C1N[C@@H](Cc2c[nH]c3ccccc23)COC(=O)[C@@H](Cc2ccc(F)cc2)CCC=CC[C@H]1CC(=O)N(CCO)Cc1ccccc1	inactive
C[C@@H]1CN([C@H](C)CO)C(=O)c2cc(NS(=O)(=O)c3ccccc3)ccc2O[C@@H](C)CCCCO[C@@H]1CN(C)S(C)(=O)=O	inactive
Nc1ncccc1F	inactive
C[C@@H]1CCCCO[C@@H](CN(C)C(=O)Nc2ccc3c(c2)OCO3)[C@@H](C)CN([C@H](C)CO)C(=O)c2cc(NC(=O)Nc3cccc4ccccc34)ccc2O1	inactive
Cc1ccc(S(=O)(=O)N(C)C[C@@H]2Oc3c(NC(=O)C4CCOCC4)cccc3C(=O)N([C@@H](C)CO)C[C@@H]2C)cc1	inactive
C[C@H]1CN([C@@H](C)CO)C(=O)c2cc(C#CCN(C)C)cnc2O[C@H]1CN(C)C(=O)Nc1cccc(F)c1	inactive
CN1CCc2c(c3ccccc3n2Cc2ccccc2)C1	active
COc1ccc(C(=O)c2ccccc2)c(O)c1	inactive
Cc1ccc(S(=O)(=O)Nc2ccc3c(c2)CC(=O)N([C@@H](C)CO)C[C@@H](C)[C@H](CN(C)Cc2ccc(Oc4ccccc4)cc2)O3)cc1	inactive
C[C@@H]1CCCCO[C@H](CN(C)S(=O)(=O)c2ccccc2)[C@H](C)CN([C@@H](C)CO)C(=O)c2cc(NC(=O)NC3CCCCC3)ccc2O1	inactive
C[C@H]1CN([C@@H](C)CO)C(=O)c2cccc(NC(=O)C3CCCCC3)c2O[C@H]1CN(C)Cc1ccc(C(=O)Nc2ccccc2N)cc1	active
CCCNC(=O)N1C[C@H](C)[C@@H](OC)CN(C)C(=O)c2cc(NS(=O)(=O)CC(F)(F)F)ccc2OC[C@H]1C	inactive
C[C@@H]1CN([C@@H](C)CO)C(=O)Cc2cc(NC(=O)c3ccncc3)ccc2O[C@H]1CN(C)S(=O)(=O)c1cccs1	inactive

SMILES	cytotoxicity call
COc1ccc(-c2cnc3c(c2)C(=O)N([C@H](C)CO)C[C@H](C)[C@H](CN(C)C(=O)Cc2cccnc2)O3)cc1	inactive
Cn1c(=O)c2c(ncn2CCNC2=NCCC2)n(C)c1=O	inactive
CO[C@H]1O[C@H](CO)[C@@H](OC(=O)Nc2ccccc2)[C@@H]2OC(=O)[C@@H](Cc3ccc4ccccc4c3)C/C=C/C[C@H](Cc3ccc4ccccc4c3)C(=O)O[C@@H]12	inactive
COc1ccc(NC(=O)N(C)C[C@@H]2OCCCC[C@@H](C)Oc3ccc(NC(=O)NC(C)C)cc3C(=O)N([C@H](C)CO)C[C@H]2C)cc1	inactive
CC(C)(C)[S@](=O)N1Cc2cc(C(=O)NCc3ccncc3)nc(-c3cccc(-c4ccc(C#N)cc4)c3)c2[C@@H]1CCO	inactive
OC[C@@H]1CCCCN1	inactive
COc1ccc(-n2c(N)cc(=O)[nH]c2=O)cc1	inactive
CN(C)CC(=O)N1[C@@H]2c3ccc(C4=CCCC4)c(=O)n3C[C@H]1[C@H](CO)[C@H]2C(=O)NCC1CC1	inactive
O=S(=O)(NCC[C@@H]1CC[C@@H](NS(=O)(=O)c2ccccc2Cl)[C@H](CO)O1)c1ccc(Cl)cc1	inactive
COc1ccc(C#Cc2ccc([C@@H]3[C@@H](CO)N4CCCCN(S(=O)(=O)c5cn(C)cn5)C[C@H]34)cc2)cc1	inactive
C[C@@H]1CCCCO[C@@H](CN(C)Cc2ccccc2)[C@@H](C)CN([C@H](C)CO)C(=O)c2cc(NC(=O)NC3CCCCC3)ccc2O1	inactive
COCC(=O)N(C)C[C@H]1Oc2cc(C#CCC3CCCC3)ccc2S(=O)(=O)N([C@H](C)CO)C[C@H]1C	inactive
Cc1ccc(S(=O)(=O)N(C)C[C@@H]2OCCCC[C@@H](C)Oc3ccc(NC(=O)Nc4ccc(F)cc4)cc3C(=O)N([C@@H](C)CO)C[C@@H]2C)cc1	inactive
C[C@@H]1CN([C@@H](C)CO)C(=O)c2cc(NC(=O)CCN3CCOCC3)ccc2O[C@@H]1CN(C)S(=O)(=O)c1ccc(Cl)cc1	inactive
C[C@H]1CN([C@@H](C)CO)C(=O)Cc2cc(NS(=O)(=O)c3cn(C)cn3)ccc2O[C@@H]1CN(C)Cc1ccccc1	inactive
Cc1ccc(S(=O)(=O)Nc2ccc3c(c2)C(=O)N([C@H](C)CO)C[C@@H](C)[C@H](CN(C)C(=O)Cc2ccccc2)OCCCC[C@@H](C)O3)cc1	inactive
C[C@@H]1CN([C@H](C)CO)C(=O)c2cc(NC(=O)Cn3cnnn3)ccc2O[C@H]1CN(C)S(=O)(=O)c1cccs1	inactive
C[C@@H]1CCCCO[C@@H](CN(C)CC2CCCCC2)[C@@H](C)CN([C@@H](C)CO)C(=O)c2cc(NS(=O)(=O)c3ccc(Cl)cc3)ccc2O1	active
C[C@H]1CCCCO[C@@H](CN(C)Cc2ccc3c(c2)OCO3)[C@@H](C)CN([C@@H](C)CO)C(=O)c2cc(NS(=O)(=O)c3ccccc3)ccc2O1	inactive
COc1ccc([Si](C)(C)[C@H]2[C@H](CCO)O[C@@]3(C(=O)N(Cc4cccc(N5C(=O)c6cccc7cccc5c67)c4)c4ccccc43)[C@@H]2C)cc1	active
C[C@@H]1CN([C@H](C)CO)C(=O)c2cc(NS(=O)(=O)c3cccs3)ccc2O[C@@H](C)CCCCO[C@@H]1CN(C)C(=O)NC1CCCCC1	active
Cc1noc(C)c1S(=O)(=O)Nc1ccc2c(c1)C(=O)N([C@H](C)CO)C[C@H](C)[C@H](CN(C)Cc1ccc(C(F)(F)F)cc1)OCCCC[C@@H](C)O2	inactive
